{
  "source": "PubChem BioAssay (EPA / NIEHS)",
  "note": "Inconclusive results are not listed. Calls of active or inactive are those of the source. Rule for the calls: active = hit-call score of the fitted dose curve at least 0.9, where 1 is the maximum; inconclusive = response in the unintended direction; inactive = score below 0.9.",
  "data": [
    {"read-out": "sulfotransferase (SULT2A), SULT2A1 (gene 6822)", "test": "CLD_SULT2A_6hr: CellzDirect (CLD) Gene Expression Assay for sulfotransferase (SULT2A) at 6 hours (AID 2283669);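 note: hits raise transcript level above the DMSO vehicle baseline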", "experimental": "CLD_6hr is a cell-based, multiplexed-readout assay that uses hepatocyte, a human liver primary cell, with measurements taken at 6 hours after chemical dosing in a 96-well plate.CLD_SULT2A_6hr is one of 16 assay component(s) measured or calculated from the CLD_6hr assay. It is designed to make measurements of mRNA induction, a form of inducible reporter, as detected with chemiluminescence signals by Quantitative Nuclease Protection Assay (qNPA) technology.Data from the assay component CLD_SULT2A_6hr was analyzed at the endpoint, CLD_SULT2A_6hr, in the positive analysis fitting direction relative to DMSO as the negative control and baseline of activity. Using a type of inducible reporter, gain-of-signal activity can be used to understand changes in the reporter gene as they relate to the gene SULT2A1. Furthermore, this assay endpoint can be referred to as a primary readout. To generalize the intended target to other relatable targets, this assay endpoint is annotated to the transferase intended target family, where subfamily is sulfotransferase.\nHuman hepatocyte cultures were treated daily for two consecutive days with fresh dosing solutions containing appropriate concentrations of the 320 ToxCast chemicals (chemical identities were blinded to CellzDirect and other ToxCast collaborators), vehicle control (0.2% DMSO), and positive control inducers as summarized in Table 1. Due to the large number of treatment groups and chemicals examined, the ToxCast chemicals were divided into two groups (spanning two independent cultures of hepatocytes from separate donor preparations (Hu778: ToxCast plates 1 and 2; Hu776: ToxCast plates 3 and 4). Each preparation of human hepatocyte cultures was treated with respective vehicle control, medium only control, set of six positive controls/reference chemicals for the five hepatic receptor pathways, and a subset of eight of the ToxCast chemicals (indoxacarb, pyrithiobac-sodium, norflurazon, cyhalofop-butyl, methomyl, thiram, acetochlor, and propiconazole). These replicate data, coupled with internal replicates designed within the blinded ToxCast chemical library, provided additional data to evaluate interindividual differences between hepatocyte preparations and their potential impact on chemical profiles.Cell morphology and integrity were evaluated using phase-contrast microscopy as an indicator of hepatocyte cell health (Tyson & Green, 1987). Cultures for each treatment group (i.e., media, vehicle [0.2% DMSO], positive control inducers [multiple concentrations], and the ToxCast chemicals [multiple concentrations]) were observed and cell morphology was assessed relative to vehicle control cultures at each harvest time point (0, 6, 24, or 48 h). […] Images were evaluated at the conclusion of the study to assess changes in cell integrity and account for the effects of chemical exposure on uncharacteristic changes in concentration-dependent gene expression profiles. The results from these determinations of apparent cytotoxicity were annotated (yes/no) alongside the corresponding qNPA data for reference.At the conclusion of each treatment period, hepatocyte cultures (96-well) were washed with 1 volume of HBSS, lysed by addition of 25 ul ArrayPlate lysis buffer (HTG, Tucson, AZ), and 70 ul/well of Denaturation Oil, denatured by incubation at 95C for 10 min, and frozen at approximately -70C until analysis by nuclease protection assay (qNPA) (Roberts et al., 2007). For qNPA analysis, cell lysates were thawed at 50C for approximately 30 min, qNPA probes were added, and samples were incubated at 95C for 10 min to begin the detection process by denaturing the target RNA, dissociating the duplexes and secondary structure hybridization. At the conclusion of the hybridization period, S1 nuclease reagent was added to each sample to digest all nonprotected nucleotides at 50C for 60-90 min. […]", "values": [
      {"smiles": "Cc1ccn2nc(S(=O)(=O)Nc3c(F)cccc3F)nc2n1", "outcome": "inactive"},
      {"smiles": "CCOC(=O)COc1cc(-c2nn(C)c(OC(F)F)c2Cl)c(F)cc1Cl", "outcome": "inactive"},
      {"smiles": "C[Si](Cn1cncn1)(c1ccc(F)cc1)c1ccc(F)cc1", "outcome": "inactive"},
      {"smiles": "CCOP(=S)(OCC)Oc1ccc([N+](=O)[O-])cc1", "outcome": "inactive"},
      {"smiles": "CCCSP(=O)(OCC)SCCC", "outcome": "inactive"},
      {"smiles": "CON=C(C(=O)OC)c1ccccc1CON=C(C)c1cccc(C(F)(F)F)c1", "outcome": "inactive"},
      {"smiles": "CCC(CC)Nc1c([N+](=O)[O-])cc(C)c(C)c1[N+](=O)[O-]", "outcome": "inactive"},
      {"smiles": "CNC(=O)ON=C(SC)C(=O)N(C)C", "outcome": "inactive"},
      {"smiles": "CNC(=O)Oc1cccc2c1OC(C)(C)O2", "outcome": "inactive"},
      {"smiles": "C=C(C)[C@H]1Cc2c(ccc3c2O[C@@H]2COc4cc(OC)c(OC)cc4[C@@H]2C3=O)O1", "outcome": "inactive"},
      {"smiles": "CC(COc1ccc(Oc2ccccc2)cc1)Oc1ccccn1", "note": "(stereo not given)", "outcome": "inactive"},
      {"smiles": "CCOP(=S)(OCC)OC(Cl)C(Cl)(Cl)Cl", "note": "(stereo not given)", "outcome": "inactive"},
      {"smiles": "COP(=O)(OC)OC(Br)C(Cl)(Cl)Br", "note": "(stereo not given)", "outcome": "inactive"},
      {"smiles": "O=[N+]([O-])c1cc(C(F)(F)F)c(Cl)c([N+](=O)[O-])c1Nc1ncc(C(F)(F)F)cc1Cl", "outcome": "inactive"},
      {"smiles": "C#CC(C)(C)NC(=O)c1cc(Cl)cc(Cl)c1", "outcome": "inactive"},
      {"smiles": "Nc1nc(N)nc(NC2CC2)n1", "outcome": "inactive"},
      {"smiles": "CCCSP(=O)(OCC)Oc1ccc(Br)cc1Cl", "note": "(stereo not given)", "outcome": "inactive"},
      {"smiles": "Cc1nn(-c2cc(NS(C)(=O)=O)c(Cl)cc2Cl)c(=O)n1C(F)F", "outcome": "inactive"},
      {"smiles": "CCOP(=S)(Oc1cnc(C(C)(C)C)nc1)OC(C)C", "note": "(stereo not given)", "AC50": "10.8 µM (active)"},
      {"smiles": "COc1cccc(C(=O)NN(C(=O)c2cc(C)cc(C)c2)C(C)(C)C)c1C", "outcome": "inactive"},
      {"smiles": "CSc1nnc(C(C)(C)C)c(=O)n1N", "outcome": "inactive"},
      {"smiles": "CCC(=NOC/C=C/Cl)C1=C(O)CC(C2CCOCC2)CC1=O", "note": "(stereo not given)", "outcome": "inactive"},
      {"smiles": "CCCCN(CC)c1c([N+](=O)[O-])cc(C(F)(F)F)cc1[N+](=O)[O-]", "outcome": "inactive"},
      {"smiles": "CCOP(=S)(OCC)Oc1cc(C)nc(C(C)C)n1", "outcome": "inactive"},
      {"smiles": "CC(C)[C@H](C(=O)O[C@H](C#N)c1cccc(Oc2ccccc2)c1)c1ccc(Cl)cc1", "outcome": "inactive"},
      {"smiles": "CSc1nc(NC(C)C)nc(NC(C)C)n1", "outcome": "inactive"},
      {"smiles": "CCc1cccc(CC)c1N(COC)C(=O)CCl", "outcome": "inactive"},
      {"smiles": "C#CCC1=C(C)C(OC(=O)C2C(C=C(C)C)C2(C)C)CC1=O", "note": "(stereo not given)", "outcome": "inactive"},
      {"smiles": "FC(F)C(F)(F)OCC(Cn1cncn1)c1ccc(Cl)cc1Cl", "note": "(stereo not given)", "outcome": "inactive"},
      {"smiles": "CCc1cccc(C)c1N(C(=O)CCl)C(C)COC", "note": "(stereo not given)", "outcome": "inactive"},
      {"smiles": "CC1=NNC(=O)N(/N=C/c2cccnc2)C1", "outcome": "inactive"},
      {"smiles": "O=C(O)c1cc(Oc2ccc(C(F)(F)F)cc2Cl)ccc1[N+](=O)[O-]", "AC50": "0.00442 µM (active)"},
      {"smiles": "CC(C1CC1)C(O)(Cn1cncn1)c1ccc(Cl)cc1", "note": "(stereo not given)", "outcome": "inactive"},
      {"smiles": "CC(C)=CC1C(C(=O)OCN2C(=O)C3=C(CCCC3)C2=O)C1(C)C", "note": "(stereo not given)", "outcome": "inactive"},
      {"smiles": "CCOP(=S)(OCC)SCCSCC", "outcome": "inactive"},
      {"smiles": "CCCCSP(=O)(SCCCC)SCCCC", "outcome": "inactive"},
      {"smiles": "CSC1=N[C@@](C)(c2ccccc2)C(=O)N1Nc1ccccc1", "outcome": "inactive"},
      {"smiles": "CCCOCC(=Nc1ccc(Cl)cc1C(F)(F)F)n1ccnc1", "outcome": "inactive"},
      {"smiles": "CCOP(=S)(OCC)Oc1ccc2c(C)c(Cl)c(=O)oc2c1", "outcome": "inactive"},
      {"smiles": "CCOP(=O)(OCC)Oc1cc(C)nc(C(C)C)n1", "outcome": "inactive"}
    ]}
  ]
}
